According to PubChem BioAssay:
Calls of active or inactive are those of the source.

Legend:
[1] = optical density shifts of acrAB sulA E. coli – strain DRC41, OD650, 48 h, E. coli filamentation inducer project, primary screen (AID 1152); conditions: higher = more signal, called active from +8 up or from −8 down;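 note: E. coli MC1000 strain DRC41 lacking acrAB efflux pump and sulA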
[2] = probe aLefty1 binding on compound microarray – biochemical, small-molecule microarray, 635/667 nm fluorescence, primary screen (AID 1153); conditions: higher = more signal;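 note: score merges spot fluorescence with signal-to-noise ratio from the scanned slide images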
[3] = plasmodial surface anion channel blockers, osmotic lysis – cell-based, P. falciparum Indochina, OD700, 1 h, primary screen (AID 1154); conditions: P. falciparum Indochina infected RBC osmotic lysis, higher = more signal, called active from +8 up or from −8 down
[4] = plasmodial surface anion channel blockers, osmotic lysis – cell-based, P. falciparum Indochina, OD700, 2 h, primary screen (AID 1155);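 note: lysis reports solute entry through the parasite surface anion channel PSAC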; conditions: P. falciparum Indochina infected erythrocytes, higher = more signal, called active from +8 up or from −8 down
[5] = changes in parasitized red cell lysis, either direction – P. falciparum Indochina, OD700, 3 h, PSAC antagonist project, primary screen (AID 1156); conditions: P. falciparum-infected erythrocytes, osmotic lysis, higher = more signal, called active from +8 up or from −8 down
[6] = plasmodial surface anion channel blockers, osmotic lysis – cell-based, P. falciparum Indochina, OD700, 18 h, primary screen (AID 1157); conditions: P. falciparum Indochina infected erythrocytes, osmotic lysis OD700, 18 h; higher = more signal, called active from +8 up or from −8 down
[7] = S6 kinase pathway phospho-S6 level changes – cell-based, A549, cytoblot, luminescence, serum-stimulated, primary screen (AID 1158); conditions: 5 h, higher = more signal;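 note: serum-stimulated A549 lung adenocarcinoma cells; signal is phosphorylated S6 detected by cytoblot immunostaining with HRP secondary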
[8] = target: NADPH oxidase 2 (Homo sapiens) (UniProt P04839); assay: compounds shifting NOX2 Amplex Red fluorescence – cell-based, HEK293-NOX2, PMA-stimulated, NOX inhibitor project, primary screen (AID 1159); conditions: 45 min, higher = more signal, called active from +8 up or from −8 down; note: test concentration not given here
Chain of NADPH oxidase 2 (Homo sapiens) (P04839 whole entry, looked up): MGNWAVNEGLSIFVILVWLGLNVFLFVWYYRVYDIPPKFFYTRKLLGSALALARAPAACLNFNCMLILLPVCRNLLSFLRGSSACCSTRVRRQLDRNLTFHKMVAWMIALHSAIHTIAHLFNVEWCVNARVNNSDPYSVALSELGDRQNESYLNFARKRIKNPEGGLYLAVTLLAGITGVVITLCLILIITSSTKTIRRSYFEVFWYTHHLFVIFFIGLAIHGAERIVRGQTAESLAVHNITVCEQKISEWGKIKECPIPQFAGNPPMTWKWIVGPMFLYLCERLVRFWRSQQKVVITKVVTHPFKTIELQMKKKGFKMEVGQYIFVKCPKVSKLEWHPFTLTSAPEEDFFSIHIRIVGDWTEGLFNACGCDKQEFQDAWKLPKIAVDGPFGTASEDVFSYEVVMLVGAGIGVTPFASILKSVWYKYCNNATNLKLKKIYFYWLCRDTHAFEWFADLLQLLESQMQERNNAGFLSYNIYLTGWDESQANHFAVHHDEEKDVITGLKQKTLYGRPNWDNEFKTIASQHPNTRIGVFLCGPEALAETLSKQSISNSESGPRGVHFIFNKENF

[9] = target: NADPH oxidase 4 (Homo sapiens) (UniProt Q9NPH5); assay: compounds shifting NOX4 Amplex Red fluorescence – cell-based, HEK293-NOX4, tetracycline-induced, NOX inhibitor project, primary screen (AID 1160); conditions: HEK293-NOX4, Amplex Red H2O2 fluorescence, 45 min; higher = more signal, called active from +8 up or from −8 down
Chain of NADPH oxidase 4 (Homo sapiens) (Q9NPH5 whole entry, looked up): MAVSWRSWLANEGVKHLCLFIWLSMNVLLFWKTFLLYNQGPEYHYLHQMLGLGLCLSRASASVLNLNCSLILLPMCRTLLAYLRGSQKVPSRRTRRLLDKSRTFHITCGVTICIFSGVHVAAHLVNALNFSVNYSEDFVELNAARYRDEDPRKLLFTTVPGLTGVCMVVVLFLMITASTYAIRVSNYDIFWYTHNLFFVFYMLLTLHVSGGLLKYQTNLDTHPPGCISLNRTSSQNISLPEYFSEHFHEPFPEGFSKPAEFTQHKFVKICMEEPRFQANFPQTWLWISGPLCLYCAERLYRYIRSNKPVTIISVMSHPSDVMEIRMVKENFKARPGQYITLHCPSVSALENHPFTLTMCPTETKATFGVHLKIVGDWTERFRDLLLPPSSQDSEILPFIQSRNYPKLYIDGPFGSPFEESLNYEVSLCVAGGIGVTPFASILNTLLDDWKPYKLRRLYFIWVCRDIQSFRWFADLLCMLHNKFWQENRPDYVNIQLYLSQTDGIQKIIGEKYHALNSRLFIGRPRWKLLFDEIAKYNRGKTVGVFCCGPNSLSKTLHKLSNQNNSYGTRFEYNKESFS

[10] = target: NADPH oxidase 5 (Homo sapiens) (UniProt Q96PH1); assay: compounds shifting NOX5 Amplex Red fluorescence – cell-based, HEK293-NOX5, NOX inhibitor project, primary screen (AID 1161); conditions: HEK293-NOX5, ionomycin, 45 min, higher = more signal
Chain of NADPH oxidase 5 (Homo sapiens) (Q96PH1 whole entry, looked up): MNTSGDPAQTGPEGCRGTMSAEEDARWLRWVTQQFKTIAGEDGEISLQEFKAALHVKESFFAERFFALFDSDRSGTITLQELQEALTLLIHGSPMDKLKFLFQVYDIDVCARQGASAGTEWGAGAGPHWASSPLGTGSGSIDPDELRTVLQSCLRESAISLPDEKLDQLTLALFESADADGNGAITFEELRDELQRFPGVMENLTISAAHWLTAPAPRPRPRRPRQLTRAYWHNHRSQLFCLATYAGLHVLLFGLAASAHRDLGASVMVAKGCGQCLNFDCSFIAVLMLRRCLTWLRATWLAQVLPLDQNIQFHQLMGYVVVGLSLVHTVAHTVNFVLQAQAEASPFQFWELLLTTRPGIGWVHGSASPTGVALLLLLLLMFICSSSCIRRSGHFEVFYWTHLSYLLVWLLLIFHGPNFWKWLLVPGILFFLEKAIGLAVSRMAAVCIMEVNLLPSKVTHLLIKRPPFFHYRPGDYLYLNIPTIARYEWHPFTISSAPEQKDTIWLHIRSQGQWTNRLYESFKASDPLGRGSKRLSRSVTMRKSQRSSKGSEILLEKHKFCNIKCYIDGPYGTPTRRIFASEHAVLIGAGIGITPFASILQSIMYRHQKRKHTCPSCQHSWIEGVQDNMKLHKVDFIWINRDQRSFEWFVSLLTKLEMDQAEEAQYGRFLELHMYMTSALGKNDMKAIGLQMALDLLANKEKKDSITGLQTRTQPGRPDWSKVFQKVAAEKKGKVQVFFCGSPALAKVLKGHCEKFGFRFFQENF

[11] = compound effects on lung adenocarcinoma cell viability – A549, calcein-AM fluorescence, 48 h, basal, profiling panel (AID 1162); conditions: higher = more signal; note: test concentration not given here
[12] = compound effects on differentiated 3T3-L1 adipocyte viability – cell-based, 3T3-L1 adipocytes, calcein-AM fluorescence, 48 h, basal, profiling panel (AID 1163); conditions: 3T3-L1 adipocytes viability, higher = more signal; note: test concentration not given here
[13] = compound effects on hepatocellular carcinoma cell viability – HepG2, calcein-AM fluorescence, 48 h, basal, profiling panel (AID 1164); conditions: higher = more signal; note: test concentration not given here
[14] = compound effects on multiple myeloma cell viability – MM1S, calcein-AM fluorescence, 48 h, basal, profiling panel (AID 1165); conditions: higher = more signal; note: test concentration not given here
[15] = calcein-AM signal in unstimulated myeloma cells – cell-based, calcein-AM fluorescence, 48 h, PK04 Diversity Set, profiling panel (AID 1166); conditions: RPMI8226 myeloma viability, higher = more signal;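 note: cells grown under basal conditions without added stimulus; test concentration not given here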
[16] = JC-1 mitochondrial signal, unstimulated HepG2 cells – cell-based, JC-1 fluorescence, 24 h, 100 nL compound, profiling panel (AID 1167); conditions: HepG2 mitochondrial potential, higher = more signal; note: test concentration not given here
[17] = JC-1 mitochondrial signal, unstimulated adipocytes – cell-based, JC-1 fluorescence, 3T3-L1 adipocytes, 24 h, 100 nL compound, profiling panel (AID 1168); conditions: JC-1 mitochondrial fluorescence, higher = more signal, called active from +8 up or from −8 down; note: test concentration not given here
[18] = JC-1 mitochondrial signal, unstimulated myeloma cells – cell-based, JC-1 fluorescence, RPMI8226, 24 h, 100 nL compound, profiling panel (AID 1169); conditions: JC-1 mitochondrial potential fluorescence, higher = more signal; note: test concentration not given here
[19] = JC-1 mitochondrial signal, unstimulated MM1S myeloma – cell-based, JC-1 fluorescence, 24 h, 100 nL compound, profiling panel (AID 1170); conditions: MM1S mitochondrial potential, higher = more signal; note: test concentration not given here
[20] = resazurin metabolic signal in A549 cells – cell-based, resazurin fluorescence, 24 h, PK04 Diversity Set, profiling panel (AID 1171); conditions: A549 viability, higher = more signal, called active from +8 up or from −8 down; note: test concentration not given here

Row | SMILES | z-score [1] | composite z-score [2] | z-score [3] | z-score [4] | z-score [5] | z-score [6] | z-score [7] | z-score [8] | z-score [9] | z-score [10] | z-score [11] | z-score [12] | z-score [13] | z-score [14] | z-score [15] | z-score [16] | z-score [17] | z-score [18] | z-score [19] | z-score [20]
1 | CC(C)C(=C=CC[C@@H](O)c1ccccc1OCCO)C[C@@H](O)c1cc(Cl)cc(Cl)c1O | -0.701 (inactive) | 0.0004 | 22.2 (active) | 5.74 (inactive) | -0.0473 (inactive) | 1.56 (inactive) | -0.844 | -1.79 (inactive) | -1.46 (inactive) | -1.8 | -0.551 | 0.493 | -1.07 | -3.43 | -3.96 | -2.61 | -0.00407 (inactive) | -0.847 | -1.31 | 0.0062 (inactive)
2 | COC(=O)[C@@]1(Cc2ccc(F)cc2)[C@H]2c3cc(C(=O)N(C)C)n(CCO)c3C[C@H]2CN1C(=O)c1ccccc1 | -0.285 (inactive) | 0.0774 | 0.0154 (inactive) | -0.687 (inactive) | -1.25 (inactive) | -1.27 (inactive) | 1.8 | 0.254 (inactive) | 1.68 (inactive) | -2.18 | -0.371 | -0.173 | 0.318 | 0.563 | 0.382 | -2.03 | -0.453 (inactive) | 0.161 | 0.243 | -1.59 (inactive)
3 | COCCCN1C(=O)[C@@]2(Cc3ccccc31)c1ccccc1C(=O)N(Cc1ccccc1OC)[C@H]2c1ccc(CO)cc1 | 0.168 (inactive) | 0.193 | 0.883 (inactive) | 0.216 (inactive) | 0.0049 (inactive) | -0.185 (inactive) | 0.592 | 0.0278 (inactive) | 0.545 (inactive) | 1.41 | -0.609 | 1.12 | -0.95 | -0.492 | -0.452 | -0.499 | -0.722 (inactive) | 0.695 | -0.0862 | -0.458 (inactive)
4 | CCCC[C@@H](O)C1=C(COC)Cn2c(=O)n(-c3ccccc3)c(=O)n2[C@H]1CO | 4.01 (inactive) | -0.224 | -0.0913 (inactive) | -0.696 (inactive) | -0.304 (inactive) | -2.74 (inactive) | 1.9 | -1.55 (inactive) | 0.208 (inactive) | 0.716 | 0.281 | 0.122 | 0.166 | 0.103 | 0.337 | 0.376 | -0.301 (inactive) | -0.197 | 0.794 | -0.783 (inactive)
5 | COCCOC(=O)N1C(=O)[C@@]2(c3cc(C#CC4(O)CCCCCC4)ccc31)[C@H](c1ccc(OCCO)cc1)N1[C@H](c3ccccc3)[C@H](c3ccccc3)OC(=O)[C@H]1[C@@H]2C(N)=O | -0.137 (inactive) | 0.223 | 4.19 (inactive) | 1.89 (inactive) | 0.295 (inactive) | 0.999 (inactive) | -0.485 | 1.82 (inactive) | 0.847 (inactive) | -0.305 | -0.29 | 0.902 | -1.52 | -3.04 | -3.86 | -2.03 | -0.408 (inactive) | -0.814 | -1.21 | -0.933 (inactive)
6 | CN(C)CCCNC(=O)[C@@H]1c2ccccc2C(=O)N(C2Cc3ccccc3C2)[C@H]1c1ccc(CO)cc1 | 0.776 (inactive) | -0.765 | 3.98 (inactive) | 0.517 (inactive) | 1.79 (inactive) | 0.281 (inactive) | -0.421 | 0.498 (inactive) | 1.25 (inactive) | 0.545 | 1.61 | 0.121 | 1.99 | -0.233 | -1.28 | 3.81 | 0.571 (inactive) | -0.066 | -0.311 | 0.267 (inactive)
7 | [N-]=[N+]=NCc1ccccc1[C@H]1OC(c2ccc(OCCCO)cc2)=N[C@@]1(Cc1ccccc1)C(=O)N1CCOCC1 | -0.686 (inactive) | 0.321 | 28.8 (active) | 25.7 (active) | 2.96 (inactive) | 2.24 (inactive) | 0.692 | -0.0281 (inactive) | 0.154 (inactive) | -0.526 | 0.281 | 0.491 | 0.556 | -1.45 | -1.11 | 0.213 | -1.67 (inactive) | -0.887 | 0.35 | 1.56 (inactive)
8 | C=CC[C@]1(C(=O)NCc2ccccc2)COC(c2ccc(OCCCO)cc2)=N1 | 0.553 (inactive) | 0.743 | 20.7 (active) | 6.37 (inactive) | 1.44 (inactive) | 0.541 (inactive) | -0.429 | -2.18 (inactive) | 0.00403 (inactive) | -2.1 | -0.555 | 0.548 | -2.51 | -2.01 | -0.953 | -3.22 | -0.436 (inactive) | -0.4 | -0.107 | -0.256 (inactive)
9 | C[N+](C)(C)CCCC[C@@H]1NC(=O)[C@H]2C[C@@H](C(=O)NCCCCCNC(=O)CS)[C@@H](c3ccc(O)cc3)N2C1=O | 1.65 (inactive) | -0.0162 | 0.105 (inactive) | -0.38 (inactive) | -0.364 (inactive) | -2.52 (inactive) | 1.46 | 0.236 (inactive) | 0.335 (inactive) | 1.52 | 0.809 | -0.464 | 0.664 | 0.949 | -1.51 | 1.45 | -0.0341 (inactive) | 0.287 | -0.013 | -0.567 (inactive)
